{
  "source": "paper PMC4336329",
  "about": "(PLoS ONE, 2015)",
  "note": "Among all 310,000 compounds or so, about 14,000 (4.5%) showed an effect of 50% or more. Effects have a minus sign here. The full list was thinned out, with strong results kept by preference.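 Also: peak tail current of the secondary pulse compared with the same well before compound.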",
  "data": [
    {"molecular_target": "human ether-à-go-go-related gene (hERG) potassium channel (human, UniProt Q12809)", "sequence (Q12809 whole entry, looked up)": "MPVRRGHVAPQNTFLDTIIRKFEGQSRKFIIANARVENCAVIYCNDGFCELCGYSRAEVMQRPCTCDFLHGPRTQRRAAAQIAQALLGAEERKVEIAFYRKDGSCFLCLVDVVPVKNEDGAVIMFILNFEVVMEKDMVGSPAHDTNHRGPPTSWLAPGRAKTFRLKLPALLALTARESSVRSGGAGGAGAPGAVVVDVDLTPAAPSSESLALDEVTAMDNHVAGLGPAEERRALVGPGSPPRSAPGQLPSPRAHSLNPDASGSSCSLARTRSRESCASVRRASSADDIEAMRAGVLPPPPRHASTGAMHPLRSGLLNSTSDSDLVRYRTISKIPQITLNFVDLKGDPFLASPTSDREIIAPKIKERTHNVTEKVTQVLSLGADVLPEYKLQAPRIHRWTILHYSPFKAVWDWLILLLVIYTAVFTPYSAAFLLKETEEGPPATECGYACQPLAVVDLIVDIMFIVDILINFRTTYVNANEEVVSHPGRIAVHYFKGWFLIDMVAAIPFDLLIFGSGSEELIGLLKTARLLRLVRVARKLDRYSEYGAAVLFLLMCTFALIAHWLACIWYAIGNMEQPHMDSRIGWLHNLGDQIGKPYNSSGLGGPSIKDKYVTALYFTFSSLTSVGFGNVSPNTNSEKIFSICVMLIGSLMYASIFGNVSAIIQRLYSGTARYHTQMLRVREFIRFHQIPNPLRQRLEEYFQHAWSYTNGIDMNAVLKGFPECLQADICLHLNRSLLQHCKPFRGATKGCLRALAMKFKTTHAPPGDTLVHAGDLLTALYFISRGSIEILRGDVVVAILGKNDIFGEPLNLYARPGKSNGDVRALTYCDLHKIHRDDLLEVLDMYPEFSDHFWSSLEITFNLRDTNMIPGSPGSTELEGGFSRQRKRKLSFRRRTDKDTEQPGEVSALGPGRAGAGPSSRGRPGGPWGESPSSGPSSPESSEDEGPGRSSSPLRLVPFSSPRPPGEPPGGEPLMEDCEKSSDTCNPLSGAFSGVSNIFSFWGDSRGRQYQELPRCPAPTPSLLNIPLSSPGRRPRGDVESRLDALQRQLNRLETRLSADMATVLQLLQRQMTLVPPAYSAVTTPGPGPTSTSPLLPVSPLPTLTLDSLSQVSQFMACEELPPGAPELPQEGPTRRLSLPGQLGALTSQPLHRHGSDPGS", "assay": "primary screen, population patch clamp on CHO cells stably expressing hERG; higher = less effect of the substance", "units": {"hERG current change (%, negative = inhibition) at 10uM": "%"}, "values": [
      {"smiles": "O=C(N/N=C(\\c1ccccc1)c1cccnc1)c1cc(O)ccc1O", "hERG current change (%, negative = inhibition) at 10uM": 16.4},
      {"smiles": "O=C(NCCCN1CCCC1)Nc1ccc(F)cc1", "hERG current change (%, negative = inhibition) at 10uM": 4.71},
      {"smiles": "Br.Cc1ccc(N2Cc3ccccc3C2=N)cc1[N+](=O)[O-]", "hERG current change (%, negative = inhibition) at 10uM": -4.21},
      {"smiles": "C/C=C/c1ccc(OCC(=O)O)c(OC)c1", "hERG current change (%, negative = inhibition) at 10uM": 12.4},
      {"smiles": "Cc1ccccc1C(=O)Nc1cccc(NC(=O)c2cccnc2)c1", "hERG current change (%, negative = inhibition) at 10uM": -9.39},
      {"smiles": "O=C(C[n+]1cn(C(F)F)c2ccccc21)c1ccc(OC(F)F)cc1.[Br-]", "hERG current change (%, negative = inhibition) at 10uM": -74.9},
      {"smiles": "O=C(Cn1nc(Cc2cccnc2)c2ccccc2c1=O)N1CCN(c2ccccn2)CC1", "hERG current change (%, negative = inhibition) at 10uM": -23.1},
      {"smiles": "Cc1ccc2nc(SCC(=O)Nc3ccc4c(c3)OCCO4)[nH]c2c1", "hERG current change (%, negative = inhibition) at 10uM": 4.73},
      {"smiles": "Cc1nn(Cc2ccccc2)c(C)c1NC(=O)CCC(=O)O", "hERG current change (%, negative = inhibition) at 10uM": 2.81},
      {"smiles": "CCC(C(=O)Nc1ccccn1)c1ccccc1", "note": "(stereo not drawn)", "hERG current change (%, negative = inhibition) at 10uM": 1.4},
      {"smiles": "Cl.c1coc(Cn2nnnc2CN2CCN(C3CCCCC3)CC2)c1", "hERG current change (%, negative = inhibition) at 10uM": -41.4},
      {"smiles": "CN(C(=O)CSc1nc2ccc([N+](=O)[O-])cc2s1)C1CCS(=O)(=O)C1", "note": "(stereo not drawn)", "hERG current change (%, negative = inhibition) at 10uM": -55.9},
      {"smiles": "CCOC(=O)NC1(C(F)(F)F)NC(=O)N(C2CCCCC2)C1=O", "note": "(stereo not drawn)", "hERG current change (%, negative = inhibition) at 10uM": -3.7},
      {"smiles": "CCN(CC)S(=O)(=O)c1ccc(OC)c(NC(=O)CC2CCCC2)c1", "hERG current change (%, negative = inhibition) at 10uM": -10.8},
      {"smiles": "O=C(c1ccc([N+](=O)[O-])o1)N1CCN(c2nc3ccc(F)cc3s2)CC1", "hERG current change (%, negative = inhibition) at 10uM": -23.7},
      {"smiles": "O=C(CSc1nnc(-c2ccccc2)c(-c2ccccc2)n1)NC1CCS(=O)(=O)C1", "note": "(stereo not drawn)", "hERG current change (%, negative = inhibition) at 10uM": 17.3},
      {"smiles": "CCN(CC)CCCNc1oc(/C=C/c2ccccc2)nc1C#N", "hERG current change (%, negative = inhibition) at 10uM": -71},
      {"smiles": "O=C(Nc1ccc(F)cc1F)N1CCCN(CCOc2ccccc2)CC1", "hERG current change (%, negative = inhibition) at 10uM": -45.2},
      {"smiles": "COc1ccc(S(=O)(=O)N2CCN(C(=S)Nc3ccc(S(N)(=O)=O)cc3)CC2)cc1", "hERG current change (%, negative = inhibition) at 10uM": 15.7},
      {"smiles": "O=C(c1nc(SCc2ccc([N+](=O)[O-])cc2)n2ccccc12)C(F)(F)F", "hERG current change (%, negative = inhibition) at 10uM": -71.1},
      {"smiles": "COc1ccc(Nc2nc(-c3cccs3)nc3ccccc23)cc1S(=O)(=O)N1CCOCC1", "hERG current change (%, negative = inhibition) at 10uM": -17.5},
      {"smiles": "CCN(CC)CCNc1nc(-n2nc(C)cc2C)nc2sc3c(c12)CC(C)(C)OC3", "hERG current change (%, negative = inhibition) at 10uM": -55.4},
      {"smiles": "COc1ccc(N(C)C(=O)c2cc3c(s2)-c2ccc(Cl)cc2S(=O)(=O)C3)c(OC)c1", "hERG current change (%, negative = inhibition) at 10uM": -58.5},
      {"smiles": "COc1cccc(CCNCc2cccc(C(F)(F)F)c2)c1.O=C(O)C(=O)O", "hERG current change (%, negative = inhibition) at 10uM": -3.46},
      {"smiles": "COC(=O)c1cccc(N(CC(=O)NC2CCCC2)C(=O)CNC(=O)c2cccs2)c1", "hERG current change (%, negative = inhibition) at 10uM": -1.26},
      {"smiles": "COCCNC(=O)c1cccc(OC2CCN(Cc3ccccc3C)CC2)c1", "hERG current change (%, negative = inhibition) at 10uM": 6.34},
      {"smiles": "C/C(=N/NC(=O)CNC(=O)C1COc2ccccc2O1)c1ccc([N+](=O)[O-])cc1", "note": "(stereo not drawn)", "hERG current change (%, negative = inhibition) at 10uM": -64.7},
      {"smiles": "O=C(Nc1ccc(S(=O)(=O)Nc2ncccn2)cc1)C1COc2ccccc2O1", "note": "(stereo not drawn)", "hERG current change (%, negative = inhibition) at 10uM": 11.1},
      {"smiles": "COc1cc(CN2CCC(C(=O)N3CCN(c4ccccc4F)CC3)CC2)cc(OC)c1O.O=C(O)C(=O)O", "hERG current change (%, negative = inhibition) at 10uM": -3.74},
      {"smiles": "CCn1c(/C=C2\\C(=O)Nc3ccccc32)nc2ccccc2c1=O", "hERG current change (%, negative = inhibition) at 10uM": -18.3},
      {"smiles": "O=C(NCCc1ccccc1)C1CCN(C2CCN(Cc3ccco3)CC2)CC1", "hERG current change (%, negative = inhibition) at 10uM": -62.7},
      {"smiles": "C[C@@H]1C(=O)O[C@H]2[C@H]1CC[C@@]1(C)C(=O)C=C[C@@](C)(O)[C@H]21", "hERG current change (%, negative = inhibition) at 10uM": 15.6},
      {"smiles": "COc1ccc(C(=O)NCC(=O)OCC(=O)c2cc(OC)c(OC)c(OC)c2)cc1OC", "hERG current change (%, negative = inhibition) at 10uM": 28.5},
      {"smiles": "CCOc1ccc(S(=O)(=O)N(C)c2ccc(OCC(=O)N3c4ccc(C)cc4C4CN(C)CCC43)cc2)cc1", "note": "(stereo not drawn)", "hERG current change (%, negative = inhibition) at 10uM": -38.5},
      {"smiles": "COc1ccc(-n2cc(CNC3CCC(O)CC3)c(-c3cccc(F)c3)n2)cc1", "note": "(stereo not drawn)", "hERG current change (%, negative = inhibition) at 10uM": -45.3},
      {"smiles": "COc1ccccc1NS(=O)(=O)c1cc(C(=O)NCC2CCCO2)ccc1C", "note": "(stereo not drawn)", "hERG current change (%, negative = inhibition) at 10uM": -36.8},
      {"smiles": "CCN(CC(=O)Nc1ccc(NC(C)=O)cc1)C(=O)c1cccc(-n2cccc2)c1", "hERG current change (%, negative = inhibition) at 10uM": 0.603},
      {"smiles": "COc1ccc(C(=O)N2CCC(C(=O)c3ccc(F)cc3)CC2)cc1", "hERG current change (%, negative = inhibition) at 10uM": -70.2},
      {"smiles": "COc1ccc(C(=O)C(CCCCC(CN(C)C)C(=O)c2ccc(OC)cc2)CN(C)C)cc1.Cl", "note": "(stereo not drawn)", "hERG current change (%, negative = inhibition) at 10uM": -2.07},
      {"smiles": "Nc1c(C(=O)NCc2ccco2)c2nc3ccccc3nc2n1CCN1CCOCC1", "hERG current change (%, negative = inhibition) at 10uM": -4.63},
      {"smiles": "CCCOP(=O)(OCCC)c1nc(-c2ccccc2)oc1NCc1ccccc1", "hERG current change (%, negative = inhibition) at 10uM": 6.49},
      {"smiles": "CN1CCN(Cc2nc3ccccc3c(=O)n2CC#N)CC1", "hERG current change (%, negative = inhibition) at 10uM": -2.87}
    ]}
  ]
}
